Screening results from PubChem.
Sampled rows, rich in hits. Any-hit rate of the full collection: about 0.9%.
E coli growth-1 – bacterial growth inhibition, counter-screen for AddAB inhibitors. E. coli V3065 growth, OD600 absorbance, 18 h. inhibition, % at 11.9 µM. 0.27% of 330,000 active;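 active means inhibition above the campaign's mean inhibition across all tested compounds plus 3 SD, cut at about 9.9% in these data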;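 further: uninfected addAB+ strain grown without phage in ampicillin broth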
E coli growth-2 – inhibitors of Escherichia coli growth | OD600 absorbance (no concentration beside the values) | 0.21% of 330,000 active | OD600, 23 h; active compounds read low;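 active means OD600 absorbance below the run mean of sample wells minus 3.6 SD, in any replicate, cut at about 0.56 in these data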
Tat export inh – inhibitors of E. coli Tat protein transport | 0.036% of 340,000 active | inhibition, % at 10 µM | E. coli MC4100 TorA-mCherry Tat export, fluorescence | AID 488895;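 active means mean replicate inhibition at least 50% and at least half of replicates individually reaching 50%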;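 further: exported cargo escapes ClpAP degradation while cytoplasmic cargo is degraded and loses fluorescence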
Calb FLC – affects C. albicans growth with fluconazole. C. albicans CaCi-2 (fluconazole-resistant clinical isolate) + fluconazole, Alamar Blue growth, 48 h. growth inhibition, % (test concentration not listed). 0.57% of 300,000 active;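 active means growth inhibition above about 58% in most replicates, limit read from the data, passing the limit was not always enough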;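 further: all wells also contain fluconazole at 8 µg/ml as a sub-toxic cotreatment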
AddAB inh – less growth of phage-infected E. coli with AddAB; inhibition, % at 11.9 µM; AID 435030; 0.29% of 330,000 active; E. coli expressing H. pylori AddAB, absorbance growth; in the data active means inhibition above about 12%
phage Ecoli inh – E. coli growth loss with phage present; growth absorbance; inhibition, % at 11.9 µM; 0.26% of 360,000 active; AID 651602; in the data active means inhibition above about 11%
AddAB conf – growth loss of T4-infected E. coli expressing H. pylori AddAB, confirmed | shares compounds with AddAB inh | E. coli V3065 expressing H. pylori AddAB, T4 phage, OD; T4 phage with gene 2 nonsense mutations | inhibition, % at 11.9 µM | 64% of 880 active | AID 488942;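 active means mean inhibition above a set limit taken from the earlier primary screen, cut at about 13% in these data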;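 further: higher means less bacterial growth since AddAB block lets phage replicate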
RecBCD counter – counter-screen: growth loss of RecBCD+ E. coli with mutant T4 phage. E. coli V66 + mutant T4 phage, OD growth. AID 488955. 73% of 880 active. inhibition, % at 11.9 µM. shares compounds with AddAB inh;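 active means mean inhibition above the mean of solvent-only control wells plus 3 SD, cut at about 4% in these data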;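 further: optical density read after an 18 h incubation at 37 °C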
bact viab count – counter-screen for AddAB inhibitors: inhibitors of bacterial viability. inhibition, % at 11.9 µM. absorbance (AddAB counterscreen). 35% of 880 active. shares compounds with AddAB inh. AID 488956; in the data active means inhibition above about 25%
RecBCD conf – growth loss of phage-infected V66 E. coli, RecBCD confirmation screen. shares compounds with phage Ecoli inh. E. coli V66 + T4 2- phage, growth OD. inhibition, % at 11.9 µM. 45% of 890 active. AID 651982;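 active means mean inhibition over triplicates exceeding the hit threshold derived in the original primary screen, cut at about 11% in these data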
Ecoli viability – bacterial viability inhibition counter-screen for RecBCD. E. coli viability, absorbance (OD) growth. 29% of 890 active. shares compounds with phage Ecoli inh. inhibition, % at 11.9 µM; in the data active means inhibition above about 20%;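 further: E. coli strain V66 grown with compound alone and no phage infection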
AddAB counter – growth loss of phage-infected AddAB E. coli, RecBCD counter-screen | shares compounds with phage Ecoli inh | E. coli expressing H. pylori AddAB + T4 phage, OD growth; gene 2 mutant T4, recBCD-deleted host | inhibition, % at 11.9 µM | 45% of 890 active | AID 651984;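 active means mean inhibition above the solvent-only control wells' mean plus 3 SD, cut at about 22% in these data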;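 further: higher means less bacterial growth from phage killing when AddAB is blocked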
Of the large screens only hits and unclear results are named; the others gave an inactive call (follow-up assays come after a bar, where shown).

COc1ccccc1-n1c(=O)oc2ccc(Cl)cc2c1=O	AddAB inh 12, phage Ecoli inh 12 (no result: Calb FLC) | AddAB conf inactive | RecBCD counter 10 | bact viab count inactive | RecBCD conf inactive | Ecoli viability inactive | AddAB counter inactive
O=C(Nc1cccnc1Cl)c1cccs1	none
Cc1ccc(C(C)C)c(OCc2ccc(C(=O)N/N=C/c3cccc(O)c3O)cc2)c1	E coli growth-1 14, Calb FLC 87, AddAB inh 16, phage Ecoli inh 22 (no result: E coli growth-2) | AddAB conf 16 | RecBCD counter 16 | bact viab count inactive | RecBCD conf inactive | Ecoli viability inactive | AddAB counter inactive
COc1ccc(C=NNC(=O)c2cccnc2)c(C(=O)O)c1OC	none (no result: E coli growth-1, Tat export inh, Calb FLC, AddAB inh, phage Ecoli inh)
COc1ccccc1N1CCN(CCCOc2ccc(F)cc2)CC1	none
O=C(Nc1ncc([N+](=O)[O-])s1)C1CC(=O)N(c2ccc(F)cc2)C1 (stereo not drawn)	none
Cc1ccc(-c2ccc(C=Nn3cnnc3)o2)cc1	none (no result: E coli growth-1, Tat export inh, Calb FLC, AddAB inh, phage Ecoli inh)
O=C(O)CC(Cc1ccc(Cl)cc1)C(=O)Nc1ccc([N+](=O)[O-])cc1 (stereo not drawn)	none
Cc1nc(Nc2ccc(S(N)(=O)=O)cc2)oc1C	E coli growth-1 9.9, AddAB inh 15, phage Ecoli inh 12 | AddAB conf inactive | RecBCD counter 5.3 | bact viab count inactive | RecBCD conf inactive | Ecoli viability inactive | AddAB counter 41
O=C1NCCN1c1ncc([N+](=O)[O-])s1	E coli growth-1 101, E coli growth-2 0.066, AddAB inh 100, phage Ecoli inh 98 (no result: Calb FLC) | AddAB conf 96 | RecBCD counter 95 | bact viab count 96 | RecBCD conf 96 | Ecoli viability 97 | AddAB counter 101
CC#CCN1c2ccccc2[C@]23CC(C(=O)OC)N(C(=O)c4cc(C)oc4C)C2=NC(C(=O)OC)=C(C(=O)OC)C13 (stereo partly drawn)	none (no result: E coli growth-1, Tat export inh, Calb FLC, AddAB inh, phage Ecoli inh)
COc1ccc(S(=O)(=O)Nc2ccccc2C(=O)NCc2ccco2)cc1	none
O=[N+]([O-])c1ccc(-c2cnc(NO)nc2)cc1	E coli growth-1 31, AddAB inh 33, phage Ecoli inh 31 | AddAB conf 42 | RecBCD counter 30 | bact viab count 40 | RecBCD conf 31 | Ecoli viability 36 | AddAB counter 45
N#Cc1c(-c2ccccc2)ccn(Cc2cccc(Cl)c2)c1=O	E coli growth-1 16, AddAB inh 21, phage Ecoli inh 15 | AddAB conf 27 | RecBCD counter 16 | bact viab count inactive | RecBCD conf inactive | Ecoli viability inactive | AddAB counter inactive
CCCn1c(NC(=O)c2cccc(C)c2C)nc2ccccc21	Calb FLC inconclusive (no result: phage Ecoli inh)
C=CCc1cccc(/C=N/NC(=O)CCC(=O)Nc2ccc(F)cc2)c1O	E coli growth-1 11, AddAB inh 13, phage Ecoli inh 13 (no result: E coli growth-2) | AddAB conf 14 | RecBCD counter 16 | bact viab count inactive | RecBCD conf inactive | Ecoli viability inactive | AddAB counter inactive
O=C(Nc1ccccc1SC(=O)c1ccccc1)c1ccccc1	none (no result: E coli growth-1, E coli growth-2, Tat export inh, Calb FLC, AddAB inh)
CCCNC(=O)c1ccc2c(=O)c(O)c(-c3ccc(C)cc3)[nH]c2c1	E coli growth-1 25, AddAB inh 23, phage Ecoli inh 21 (no result: E coli growth-2) | AddAB conf 20 | RecBCD counter 16 | bact viab count inactive | RecBCD conf inactive | Ecoli viability inactive | AddAB counter 23
CC(=O)c1c(C)n([O-])c2cc(F)c(F)cc2[n+]1=O	E coli growth-1 53, E coli growth-2 0.11, AddAB inh 63, phage Ecoli inh 22 | AddAB conf 98 | RecBCD counter 26 | bact viab count 88 | RecBCD conf 23 | Ecoli viability 31 | AddAB counter 91
O=C(Cc1ccc(Cl)cc1)NNC(=S)NC(=O)c1cccnc1	none
O=C(NNc1cc(Br)c(O)c(Br)c1)c1ccccc1	E coli growth-1 97, AddAB inh 102, phage Ecoli inh 78 | AddAB conf 97 | RecBCD counter 50 | bact viab count 97 | RecBCD conf 39 | Ecoli viability 50 | AddAB counter 101
O=C(NN=C/C(Cl)=C\c1ccccc1)c1ccco1	none (no result: E coli growth-1, Tat export inh, Calb FLC, AddAB inh, phage Ecoli inh)
C=CCc1cccc(/C=N/NC(=O)CNc2ccccc2OC)c1O	Calb FLC 93, AddAB inh 13, phage Ecoli inh 14 (no result: E coli growth-2) | AddAB conf 16 | RecBCD counter 10 | bact viab count inactive | RecBCD conf inactive | Ecoli viability inactive | AddAB counter inactive
COc1ccc(C=NNC(=O)C(=O)NCC2CCCO2)cc1 (stereo not drawn)	none (no result: E coli growth-1, Tat export inh, Calb FLC, AddAB inh, phage Ecoli inh)
Nc1ncc(-c2ccc([N+](=O)[O-])cc2)cn1	E coli growth-1 38, AddAB inh 39, phage Ecoli inh 38 (no result: E coli growth-2) | AddAB conf 44 | RecBCD counter 37 | bact viab count 48 | RecBCD conf 35 | Ecoli viability 41 | AddAB counter 51
O=C(CSC1=NNC(c2ccccn2)S1)Nc1ccccc1 (stereo not drawn)	AddAB inh 13, phage Ecoli inh 11 | AddAB conf 35 | RecBCD counter 14 | bact viab count inactive | RecBCD conf inactive | Ecoli viability inactive | AddAB counter 38
CC(=NNC(=O)CNc1ccc(C)cc1)c1ccc(Cl)cc1	none (no result: E coli growth-1, Tat export inh, Calb FLC, AddAB inh, phage Ecoli inh)
Cc1ccc(/C=C2\SC(=S)N(N=Cc3cc([N+](=O)[O-])ccc3O)C2=O)o1	none (no result: E coli growth-1, Tat export inh, Calb FLC, AddAB inh, phage Ecoli inh)
CC[C@H]1OC(=O)[C@H](C)[C@@H](O[C@H]2C[C@@](C)(OC)[C@@H](O)[C@H](C)O2)[C@H](C)[C@@H](O[C@@H]2O[C@H](C)C[C@H](N(C)C)[C@H]2O)[C@](C)(O)C[C@@H](C)CN(C)[C@H](C)[C@@H](O)[C@]1(C)O	E coli growth-1 101, Tat export inh 121, AddAB inh 100, phage Ecoli inh 101 (no result: E coli growth-2, Calb FLC) | AddAB conf 99 | RecBCD counter 101 | bact viab count 102 | RecBCD conf 103 | Ecoli viability 104 | AddAB counter 104
N#Cc1c(-c2ccccc2)ccn(Cc2ccccc2Cl)c1=O	none (no result: E coli growth-2)
